Laboratory results published in PubChem BioAssay.
Calls of active or inactive are those of the source.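 The calls were made as follows, unless noted: active = inhibition of the reporter signal at or above 50%; inactive = inhibition below 50%.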

Tests used:
[1] = inhibitors of TNFa-induced NFkB p65 translocation, primary screen, imaging, HUVEC, MLSMR starter and 10KST1 sets (AID 438;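 active = inhibition above 20% together with a positive visual image hit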;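 also: compound added about 3h40 before a 20 min TNFalpha stimulation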;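 as to inhibition: signal is the nuclear over cytoplasmic p65 intensity ratio per well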); settings: HUVEC TNFa-induced p65 nuclear translocation; cell count: measured here: nuclei count (cytotoxicity indicator), at 2.08 µM; inhibition: at 2 µM, stronger effect = higher value, 0% TNFa-plus-vehicle, 100% no-TNFa wells
[2] = inhibitors of mutant huntingtin aggregation, primary screen, imaging, exon1htt(103Q)mCFP cells, high-content imaging (AID 483;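 active = visual image review flags a hit and inhibition of aggregation exceeds 20%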;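 also: compound exposure lasted 3 days before fixation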;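 as to nuclei count: percent of the per-plate median nuclei count of sample wells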); settings: exon1htt(103Q)mCFP cell line, aggregate imaging, at 2 µM; inhibition of aggregation: stronger effect = higher value; nuclei count: measured here: cell count, toxicity
[3] = inhibitors of E-selectin induction by TNFa, primary screen, imaging, HUVEC, immunofluorescence, MLSMR starter and 10KST1 sets (AID 487;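 active = visually confirmed hit in the image check and inhibition above 20%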;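 as to inhibition: signal is fraction of cell area covered by stained E-selectin grains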;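 as to nuclei count: 100% = median nuclei count of all wells on the same plate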); settings: HUVEC TNFalpha-induced E-selectin immunofluorescence imaging, at 2 µM; inhibition: stronger effect = higher value; nuclei count: measured here: cell number, toxicity
[4] = target: Voltage-gated potassium channel subunit beta-2 (Rattus norvegicus) (UniProt P62483); test: KvBeta enzyme negative modulators, primary screen, biochemical, NADPH fluorescence (AID 622;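 active = fluorescence slope higher than the sample average by over 3 SD, cut at about -0.22 in these data, passing the limit was not always enough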;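 also: slope of raw intensity against log time taken from 70 to 1610 s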); settings: recombinant KvBeta, 4-cyanobenzaldehyde reduction, at 10 µM, stronger effect = higher value
Sequence of Voltage-gated potassium channel subunit beta-2 (Rattus norvegicus) (P62483 whole entry, looked up): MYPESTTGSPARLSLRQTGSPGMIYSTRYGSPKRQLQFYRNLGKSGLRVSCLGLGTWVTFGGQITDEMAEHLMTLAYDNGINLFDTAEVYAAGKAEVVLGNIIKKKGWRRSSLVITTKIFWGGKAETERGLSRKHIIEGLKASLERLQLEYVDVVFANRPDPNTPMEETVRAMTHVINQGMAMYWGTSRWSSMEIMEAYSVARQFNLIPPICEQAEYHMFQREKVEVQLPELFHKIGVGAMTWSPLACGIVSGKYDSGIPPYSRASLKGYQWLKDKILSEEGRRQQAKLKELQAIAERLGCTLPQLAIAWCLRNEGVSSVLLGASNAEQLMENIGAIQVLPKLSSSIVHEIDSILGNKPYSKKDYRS

[5] = target: Voltage-gated potassium channel subunit beta-2 (Rattus norvegicus) (UniProt P62483); test: KvBeta positive modulators, primary screen, biochemical, NADPH fluorescence (AID 623;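 active = NADPH fluorescence slope more negative than the mean of all samples by about 3 SD, 99.7% confidence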;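 also: fluorescence intensity change per second fitted from 20 to 320 s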); settings: Recombinant KvBeta, NADPH fluorescence decrease slope, 10 min; at 10 µM; stronger effect = lower value
[6] = target: Alpha-2C adrenergic receptor (Homo sapiens) (UniProt P18825); test: modulators of alpha2C/GIRK thallium flux, primary screen, cell-based, HEK293 alpha2C/GIRK1/2 (AID 624;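 active = fluorescence slope after compound addition differing from the mean of all screened samples at 99.7% confidence, in either direction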;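 also: slope of fluorescence ratio to pre-addition baseline per second over 15 to 24 s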); settings: thallium flux BTC fluorescence, at 10 µM, actives lie on both sides
Sequence of Alpha-2C adrenergic receptor (Homo sapiens) (P18825 whole entry, looked up): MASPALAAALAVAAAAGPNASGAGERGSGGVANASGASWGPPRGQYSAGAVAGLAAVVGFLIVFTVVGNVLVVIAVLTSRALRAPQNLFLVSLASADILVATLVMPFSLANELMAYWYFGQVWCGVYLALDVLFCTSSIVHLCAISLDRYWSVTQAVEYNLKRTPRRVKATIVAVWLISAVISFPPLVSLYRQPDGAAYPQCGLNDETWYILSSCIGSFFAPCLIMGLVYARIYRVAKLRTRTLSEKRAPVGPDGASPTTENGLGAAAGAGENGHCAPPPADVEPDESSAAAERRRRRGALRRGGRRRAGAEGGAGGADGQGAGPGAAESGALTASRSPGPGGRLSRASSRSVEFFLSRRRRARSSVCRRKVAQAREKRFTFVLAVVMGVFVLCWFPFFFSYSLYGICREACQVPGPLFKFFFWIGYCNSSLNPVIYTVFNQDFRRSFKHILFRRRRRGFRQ

[7] = inhibitors of Sendai virus-induced IRF3 signaling, primary screen, TLR/RLR signaling modifier project, cell-based, Sendai virus stimulus, luciferase, 10K MLSCN set (AID 602276;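 active = inhibition at or above 50% at 10 µM; inactive = inhibition below 50%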;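 also: firefly luciferase from ISG56 promoter only with Renilla not read in this screen; 0% = Sendai virus plus DMSO and 100% = medium plus DMSO without virus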); settings: HEK293 RL24 IRF3 luciferase reporter, at 10 µM, stronger effect = higher value
[8] = inhibitors of poly I:C-induced TLR3 signaling, primary screen, cell-based, poly I:C stimulus, luciferase, 10K MLSCN set (AID 602277); settings: HEK293-TLR3 RL24 IRF3 luciferase reporter, at 10 µM, stronger effect = higher value

Row | Structure (SMILES) | cell count [1] | inhibition [1] | inhibition of aggregation [2] | nuclei count [2] [%] | inhibition [3] | nuclei count [3] [%] | fluorescence slope [4] | NADPH fluorescence slope [5] | slope [6] | inhibition [7] | inhibition [8]
1 | O=C1CC(C(=O)Nc2ccc(Br)cc2)C2(CCCC2)O1 (stereo not drawn) | 630 | -4.1% (inactive) | -3.7% (inactive) | 102 | -70% (inactive) | 98.1 | -0.406 (inactive) | -3e-05 (inactive) | 0.00668 (inactive) | 16.6% (inactive) | 11.8% (inactive)
2 | COc1ccc(-c2nc(C#N)c(N3CCOCC3)o2)cc1OC | 257 | -4.8% (inactive) | 30.6% (active) | 92.9 | -16.3% (inactive) | 98.5 | -0.341 (inactive) | -1.9e-05 (inactive) | 0.00341 (inactive) | 9.75% (inactive) | -1.53% (inactive)
3 | Cc1nnc2ccc(N3CCN(c4cccc(C(F)(F)F)c4)CC3)nn12 | 596 | 5.5% (inactive) | -64.5% (inactive) | 32.1 | -68.3% (inactive) | 134 | -0.505 (inactive) | -1.3e-05 (inactive) | 0.00619 (inactive) | 3.49% (inactive) | 11.9% (inactive)
4 | CCOC(=O)Cc1csc(NC(=O)CN(C)S(=O)(=O)c2ccc3c(c2)CCC(=O)N3)n1 | 585 | 12.6% (inactive) | -126% (inactive) | 29.2 | 40.4% (inactive) | 111 | -0.521 (inactive) | -3.1e-05 (inactive) | 0.00704 (inactive) | 25.7% (inactive) | 21.7% (inactive)
5 | O=S(=O)(c1ccc(N2CCN(c3ccc(F)cc3)CC2)cc1)N1CCCC1 | 230 | 14% (inactive) | -8.7% (inactive) | 95.7 | -32.4% (inactive) | 106 | -0.476 (inactive) | -2.4e-05 (inactive) | 0.00651 (inactive) | 10.2% (inactive) | 19.7% (inactive)
6 | Cc1nc2ccccc2c2oc(C(=O)NCC3COc4ccccc4O3)cc12 (stereo not drawn) | 532 | 7.6% (inactive) | -11.9% (inactive) | 91.7 | 3.3% (inactive) | 99 | -0.569 (inactive) | -1.4e-05 (inactive) | 0.00744 (inactive) | 9.7% (inactive) | -3.35% (inactive)
7 | CCN1CCN(C(=O)C2CC(c3ccc(F)cc3)=NO2)CC1 (stereo not drawn) | 538 | 1.5% (inactive) | 3% (inactive) | 102 | 1.4% (inactive) | 108 | -0.621 (inactive) | -4e-05 (inactive) | 0.00735 (inactive) | -8.44% (inactive) | 20.7% (inactive)
8 | CCOC(=O)CN1CC23C=CC(O2)C(C(=O)NC2CCCC2)C3C1=O (stereo not drawn) | 671 | 4.1% (inactive) | 0.3% (inactive) | 99.1 | -66.9% (inactive) | 119 | -0.576 (inactive) | -2.3e-05 (inactive) | 0.00621 (inactive) | 11.3% (inactive) | 29.5% (inactive)
9 | CN1CCN(c2oc(COc3ccc(-c4ccccc4)cc3)nc2C#N)CC1 | 3 | 117% (active) | 18.4% (inactive) | 98.4 | -35.9% (inactive) | 111 | -0.425 (inactive) | 1e-05 (inactive) | 0.00577 (inactive) | 8.52% (inactive) | -19.8% (inactive)
10 | CCOC(=O)c1cccc(NC(=O)CSc2nnc(-c3cccnc3)n2C)c1 | 505 | -0.3% (inactive) | 8.9% (inactive) | 97.6 | -100% (inactive) | 134 | -0.285 (inactive) | -5.6e-05 (inactive) | 0.00612 (inactive) | 8.88% (inactive) | 10.4% (inactive)
11 | Cc1ccc(Cc2c(C)nc3c(C(=O)O)cnn3c2C)cc1 | 327 | 7.7% (inactive) | 1.1% (inactive) | 108 | -4.3% (inactive) | 105 | -0.376 (inactive) | -1.4e-05 (inactive) | 0.0026 (inactive) | 3.97% (inactive) | 19.3% (inactive)
12 | O=C(NCC1COc2ccccc2O1)C1CCCN(S(=O)(=O)c2cnc[nH]2)C1 (stereo not drawn) | 617 | 7.3% (inactive) | -15.6% (inactive) | 100 | -63.3% (inactive) | 124 | -0.501 (inactive) | -2e-05 (inactive) | 0.00703 (inactive) | 4.57% (inactive) | 24.5% (inactive)
13 | CSc1oc(-c2ccccc2)nc1S(=O)(=O)c1ccc(F)cc1 | 417 | 8.3% (inactive) | 1% (inactive) | 101 | -45.5% (inactive) | 107 | -0.481 (inactive) | -3.1e-05 (inactive) | 0.00494 (inactive) | 16.4% (inactive) | 22.3% (inactive)
14 | COc1cc2c(cc1NCc1ccccn1)oc1ccccc12 | 304 | -1.5% (inactive) | 20.3% (inactive) | 66.4 | -27.9% (inactive) | 90.6 | -0.365 (inactive) | -4.6e-05 (inactive) | 0.00538 (inactive) | -24.8% (inactive) | -70.7% (inactive)
15 | CCCCCCn1c(SCC(=O)OC)nc2c1c(=O)[nH]c(=O)n2C | 502 | -5.9% (inactive) | 25.4% (inactive) | 71.7 | 5% (inactive) | 91.4 | -0.42 (inactive) | -5.2e-05 (inactive) | 0.00477 (inactive) | 9.4% (inactive) | 31.6% (inactive)
16 | COc1ccc(N2CCN(CCCNC(=O)CC3Oc4ccc(C)cc4NC3=O)CC2)cc1 (stereo not drawn) | 581 | 0.9% (inactive) | 11.6% (inactive) | 104 | -40.7% (inactive) | 130 | -0.472 (inactive) | 1.7e-05 (inactive) | 0.00619 (inactive) | 12.9% (inactive) | 22.1% (inactive)
17 | Cc1ccccc1N(C)S(=O)(=O)c1ccc2[nH]cc(C(=O)NCC3CCCO3)c(=O)c2c1 (stereo not drawn) | 523 | -20.4% (inactive) | 17.8% (inactive) | 55 | -52.3% (inactive) | 104 | -0.404 (inactive) | -4.2e-05 (inactive) | 0.00343 (inactive) | -1.58% (inactive) | 14.4% (inactive)
18 | CC1CN(c2nc3ccccc3nc2C(C#N)C(=O)NCc2ccc3c(c2)OCO3)CC(C)O1 (stereo not drawn) | 340 | 4.7% (inactive) | 11.1% (inactive) | 83.9 | -24.9% (inactive) | 81.7 | -0.347 (inactive) | -5.3e-05 (inactive) | 0.00757 (inactive) | 18.7% (inactive) | 14.5% (inactive)
19 | COc1ccc(NC(=O)CCc2ccccc2)cc1NC(=O)c1ccco1 | 526 | 2.3% (inactive) | 8.7% (inactive) | 88.9 | -61.5% (inactive) | 95.1 | -0.504 (inactive) | -5e-05 (inactive) | 0.0047 (inactive) | 16.7% (inactive) | 37.2% (inactive)
20 | CN1CCN(C(=O)c2ccc3c(=O)n(CCc4ccccc4)c(=S)[nH]c3c2)CC1 | 551 | -13.1% (inactive) | -0.8% (inactive) | 77 | -44.1% (inactive) | 98.9 | -0.459 (inactive) | 5.7e-06 (inactive) | 0.00697 (inactive) | 4.3% (inactive) | 23.3% (inactive)
21 | O=C(COC(=O)C1CC2C=CC1C2)Nc1ccc2c(c1)OC(F)(F)O2 (stereo not drawn) | 434 | 9.3% (inactive) | 13.3% (inactive) | 89.2 | 11.1% (inactive) | 91.8 | -0.437 (inactive) | -6.4e-05 (inactive) | 0.00772 (inactive) | 15.9% (inactive) | 20.1% (inactive)
22 | Cc1cc(C)n(S(=O)(=O)c2cc(C(=O)O)c(Cl)cc2Cl)n1 | 432 | -0.5% (inactive) | -10.2% (inactive) | 110 | -83.9% (inactive) | 98.4 | -0.387 (inactive) | 4.4e-06 (inactive) | 0.00497 (inactive) | 13.3% (inactive) | 10.3% (inactive)
23 | CCN(CC(=O)Nc1c(C(=O)OC)[nH]c2ccccc12)c1ccc2c(c1)OCO2 | 309 | -2.1% (inactive) | -25.6% (inactive) | 70.8 | -53.3% (inactive) | 103 | -0.376 (inactive) | -6.7e-05 (inactive) | 0.00578 (inactive) | 20.2% (inactive) | 8.63% (inactive)
24 | COC(=O)c1ccc(NC(=O)C2CC(=O)N(c3cc(C)ccc3C)C2)cc1 (stereo not drawn) | 504 | 6.6% (inactive) | 8.1% (inactive) | 92.6 | -29.9% (inactive) | 95.1 | -0.587 (inactive) | -9.6e-06 (inactive) | 0.00549 (inactive) | -15.3% (inactive) | -26.3% (inactive)
25 | O=C(Nc1cccc2ccccc12)N1CCOCC1 | 654 | -3.4% (inactive) | -12% (inactive) | 116 | -33.2% (inactive) | 106 | -0.341 (inactive) | -6.3e-05 (inactive) | 0.00634 (inactive) | 18.7% (inactive) | 23.7% (inactive)
26 | CCN(CC)S(=O)(=O)c1ccc2oc(SCc3ccc(F)cc3)nc2c1 | 707 | -9.4% (inactive) | 6.8% (inactive) | 104 | -6.6% (inactive) | 110 | -0.604 (inactive) | -6.8e-05 (inactive) | 0.00777 (inactive) | 1.12% (inactive) | -39.5% (inactive)
27 | O=C(Nc1ncc2c(n1)CC(c1ccccc1)CC2=O)c1ccco1 (stereo not drawn) | 572 | -8.6% (inactive) | -5.3% (inactive) | 99.5 | -3.8% (inactive) | 86 | -0.534 (inactive) | -5.7e-06 (inactive) | 0.00546 (inactive) | 9.1% (inactive) | 9.67% (inactive)
28 | O=C(COC(=O)c1cccc(S(=O)(=O)N2CCc3ccccc32)c1)NC1CCS(=O)(=O)C1 (stereo not drawn) | 611 | 8.9% (inactive) | -6.2% (inactive) | 125 | -104% (inactive) | 111 | -0.283 (inactive) | -7.3e-05 (inactive) | 0.00577 (inactive) | 3.1% (inactive) | 12.9% (inactive)
